# Laboratory results published in the supplement of paper PMC6555819.
# Tested on: VDR:RXRa (NR concentration 270 nM, RXRa partner concentration 90 nM)
# Experiment: PBM binding z-score (relative to random genomic background probes); higher = stronger binding; sequences stand for … in GC…GCGATTGACAGCGTAGAATGAAGG
# Description: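 Protein-binding microarray (Agilent 4x180K custom design, double-stranded 60-nt probes: 5' GC cap, 34-nt variable region, 24-nt constant primer region; full probe sequence given). Purified or IVT nuclear receptor:RXRα heterodimers (3:1 NR:RXRα, mostly 270:90 nM) or homodimers were incubated for 1 h in PBS with 2% milk and no ligand, then detected with Alexa488 antibodies. Fluorescence from o1-orientation probes (~5 replicates averaged) was converted to z-scores against 500 random hg19 background probes. Variable regions are seed direct-repeat (DR0–DR5) sites, all their single-nucleotide variants and half-site ablations.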
row,Sequence,PBM binding z-score
1,AGAACGAGTGCAATGAGTTGATAGCACGGGTGGC,4.09
2,GCGACTGGGGCATCAGTAGGTTACCATAACTTAA,-0.141
3,ATCTCTAGGTAACCAAGTTCAGTCAATGCCGAAC,4.36
4,TCTCGGAGGACACGAAGGGCAGAGCTTTCCAGAG,0.0136
5,GCTAGTTGGTCAGTAAAAGGTCACACCCCGGTCG,3.83
6,GCTATTAGTTGAAAGGGCAACCGTATGATTCTCG,0.653
7,TGATATAGGTAAAGGTGAAAGTCGAACGATATGA,0.866
8,TCGTGTAGATCAACAGGAGGTTAAGAAAGATCGA,0.314
9,CAAACTAGGTCACAGAGGTCAAATTCCGTGCGTA,8.11
10,CGTCCAAGGTCATAGGAGGTCAGTGAGGACAGAT,7.07
11,CCAACGAGGGCATGAGTTGATAGCAAATGCCGAT,1.09
12,TCTGCTAGGTCGGTTGGTCAGCTAACGAGCTGCC,-0.462
13,TCTTCTAGATCAATAGAGGTTAAGAAAGTGCGCT,1.94
14,ACTAGCAGGCCAAGGGTCAGTCAAGATTAGTCCG,1.12
15,TCAAGCAGGCCAGAGGGTCACTCAAGAGGTACGG,1.52
16,TCATATAGGTAATACCGGTGAAAGTCGGCATCTA,0.463
17,TCTCGGAGGACACGAATGTCAGAGCTTTCCAGAG,-0.117
18,CGAACTATGTCAGAACAGGACAGTGAAGGATGAT,-0.317
19,GCTGCTAGGTCAGGTTGATCAGCTAACGGGTACG,0.431
20,ACTATTAGTTGACTTAGGGAAACCGATACGACGC,0.0698

row,Sequence,PBM binding z-score
1,GATACAGGGTCAGCTAGAGGCCAGTGTATGGAAA,3.43
2,ATCGAGAGGTCGAGGTGAGTATAGAGAAAGGGAA,2.41
3,CCTACCGGGCCATCAGGTCATTGATATCAACGTT,1.83
4,TTACCAAGGTGAAAGGTTGTTGATGCACGCCTTG,1.15
5,CATACTAGGTCAAGGTCAAAGTCGGTTTGTGCCA,5.31
6,GCTTGTAGATCAAGGGTAAGAAAGACTAAGCTAA,-0.559
7,GCTGCTAGGTCAGTTTGGTCAGCTAACGGGTACG,0.529
8,TCTTGTAGATCAACAGGAGGTTCAGAAAGATCGA,0.595
9,CGAACTAGGTCAGAACATGACAGTGAAGGATGAT,0.229
10,TCTCGTAGATCAAGCAGGTTAAGAAAGCCTGAGT,-0.00505
11,CCTAGCAGGCCAATCTGGGTCACTTAAGGCTTGA,0.526
12,CAGACTAGGTCAAGAGGTCAAAGTCCGCTTCCCG,5.97
13,AGAACGAGGGCAATGAGTTGATGGCACGGGTGGC,4.7
14,TCATATAGGTAATGCAGGTGAAAGTCGGCATCTA,0.862
15,ACTTACGGGTTAACGAGGTTATAGCACGCGTATA,6.31
16,ATTTGTAGGTTAGCTGGGGTCATTCAGACTAGGC,6.42
17,CCTCGGAGGACAGAAGGGCAGAGCTGTCCGCTTT,-0.902
18,TCTATTAGTCGAAGGGCAACCGACGAGTCCGTTT,0.789
19,TCTTGTAGATCAACAGGAGGTAAAGAAAGATCGA,0.194
20,TCGAGTTGGTTAGTCGGGGCATTCAGCCAACATA,0.43
